“And” between values parts separate entries of the source, which are not always exact repeats. Equal entries are not always repeated. Inconclusive results are not listed. Unmarked numbers belong to inactive results. The source made the active and inactive calls. Unless noted, the call rests on the fitted dose curve.
System: not listed separately
Experiment: qHTS assay to identify small molecule agonists or antagonists of the thyroid stimulating hormone receptor (TSHR) signaling pathway - wild type cell line counter screen (AID 1259384)
Conditions: HEK293 wild type, cAMP HTRF counter-screen; series mostly up to 92.4 µM; cAMP activity change: at the top concentration
Outline: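 Counter screen in untransfected Hek293: compounds (15-point titration, triplicate) plus phosphodiesterase inhibitor Ro20-1724 added after 18 h plating; 30 min RT. Intracellular cAMP via competitive d2/cryptate immunoassay, 1 h incubation.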
On the % scale 0 is the no-effect control and ±100 the full control effect.

Structure (SMILES) | cAMP activity change | Potency
CC1CCCC1 | -2.14% | 
BrCCCBr | 5.6% | 
O=C1C2(Cl)C3(Cl)C4(Cl)C(Cl)(Cl)C5(Cl)C3(Cl)C1(Cl)C5(Cl)C24Cl (centres undefined) |  | inactive
O=c1[nH]c(Cl)c(Cl)cc1Cl | 0.271% | 
N#Cc1sc2c(=O)c3ccccc3c(=O)c=2sc1C#N | -5.33% | 
CC(=O)[O][Sn]([c]1ccccc1)([c]1ccccc1)[c]1ccccc1 | 0.894% | 
C[C@]12C/C(=C/O)C(=O)C[C@@H]1CC[C@@H]1[C@@H]2CC[C@@]2(C)[C@H]1CC[C@]2(C)O |  | inactive
O=C(CCCCl)c1ccc(F)cc1 | 0.985% [at 42.5 µM, stronger effect = higher value] | 
Cc1c([N+](=O)[O-])c(C)c([N+](=O)[O-])c(C(C)(C)C)c1[N+](=O)[O-] | -0.367% | 
Cc1ccccc1OP(=O)(Oc1ccccc1C)Oc1ccccc1C | 0.528% | 
COP(=S)(OC)Oc1nc(Cl)c(Cl)cc1Cl | 2.62% | 
Oc1ccc(Cl)c(Cl)c1 | 0.493% | 
CO/N=C(\C(=O)OC)c1ccccc1CO/N=C(\C)c1cccc(C(F)(F)F)c1 | 2.78% | 
CCOP(=O)(Sc1ccccc1)Sc1ccccc1 | 1.35% | 
CCCCC(CC)COC(=O)c1ccccc1C(=O)OCC(CC)CCCC (centres undefined) | -4.97% | 
CN1CCc2cc(Cl)c(O)cc2[C@H]2c3ccccc3CC[C@@H]21 | 0.228% [at 42.5 µM, stronger effect = higher value] | 
O=c1c2ccccc2c(=O)c2c1cc(Cl)c1[nH]c3c([nH]c12)c(Cl)cc1c(=O)c2ccccc2c(=O)c13 | -0.942% | 
CNC(C)(C)Cc1ccccc1 | -5.28% [at 42.5 µM, stronger effect = higher value] | 
CC#C[C@]1(O)CC[C@H]2[C@@H]3C[C@H](C)C4=CC(=O)CC[C@]4(C)[C@H]3CC[C@@]21C | 2.6% [at 42.5 µM, stronger effect = higher value] | 
CN=C=O | 0.508% | 
N#CCCl | -2.13% | 
N#Cc1c[nH]cc1-c1cccc2c1OC(F)(F)O2 | 1.25% | 
COP(=O)(OC)O/C(=C\Cl)c1cc(Cl)c(Cl)cc1Cl | 1.76% | 
O=S1OCC2C(CO1)C1(Cl)C(Cl)=C(Cl)C2(Cl)C1(Cl)Cl (centres undefined) |  | inactive
ClC1(Cl)C2(Cl)C3(Cl)C4(Cl)C(Cl)(Cl)C5(Cl)C3(Cl)C1(Cl)C5(Cl)C24Cl (centres undefined) | -0.0393% | 
c1ccc(N=NNc2ccccc2)cc1 |  | inactive
CSC(C)(C)/C=N/O | 5.26% | 

Target: Thyrotropin receptor (Homo sapiens) (UniProt P16473)
Experiment: qHTS assay to identify small molecule antagonists of the thyroid stimulating hormone receptor (TSHR) signaling pathway (AID 1259385); further: nearly all actives have a fitted effect of over 20% in size; further: potency means the concentration at half of the fitted maximal effect
Conditions: TSHR-HEK293 cAMP HTRF, TSH-stimulated antagonist mode; series mostly up to 92.4 µM; activity change, negative = inhibition: at the top concentration
Outline: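 Antagonist mode: compound-treated TSHR-expressing HEK293 cells were stimulated with 1.5 ng/mL TSH (final) in presence of Ro20-1724 for 30 min at RT. HTRF cAMP detection after 1 h; each compound tested at 15 concentrations, triplicate.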

Thyrotropin receptor (Homo sapiens), sequence (P16473 whole entry, looked up): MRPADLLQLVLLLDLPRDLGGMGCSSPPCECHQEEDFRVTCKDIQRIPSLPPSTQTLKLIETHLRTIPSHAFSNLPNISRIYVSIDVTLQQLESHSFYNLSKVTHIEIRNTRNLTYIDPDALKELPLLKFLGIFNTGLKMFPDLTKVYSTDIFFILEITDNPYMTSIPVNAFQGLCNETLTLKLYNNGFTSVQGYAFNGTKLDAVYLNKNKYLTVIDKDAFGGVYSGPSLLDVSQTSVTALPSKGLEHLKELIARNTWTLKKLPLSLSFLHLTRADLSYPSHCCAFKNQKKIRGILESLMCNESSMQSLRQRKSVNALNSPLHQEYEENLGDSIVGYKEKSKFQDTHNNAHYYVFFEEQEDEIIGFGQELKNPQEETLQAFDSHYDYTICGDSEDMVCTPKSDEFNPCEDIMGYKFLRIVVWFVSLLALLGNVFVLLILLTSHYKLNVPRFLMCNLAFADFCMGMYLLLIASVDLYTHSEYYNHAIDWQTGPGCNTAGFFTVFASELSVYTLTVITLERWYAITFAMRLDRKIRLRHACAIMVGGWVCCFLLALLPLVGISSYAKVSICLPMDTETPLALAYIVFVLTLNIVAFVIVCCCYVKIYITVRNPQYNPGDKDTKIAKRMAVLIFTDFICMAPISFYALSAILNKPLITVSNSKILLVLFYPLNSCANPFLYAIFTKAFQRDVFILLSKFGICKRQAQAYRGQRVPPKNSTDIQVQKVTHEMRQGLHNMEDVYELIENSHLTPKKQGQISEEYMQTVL

Structure (SMILES) | activity change, negative = inhibition | Potency
CC1CCCC1 | -3.8% | 
BrCCCBr | -2.11% | 
CC[N+]1(CC)CCC(OC(=O)C(O)(c2ccccc2)c2ccccc2)C1 (centres undefined) | -0.116% [at 42.5 µM] | 
O=c1[nH]c(Cl)c(Cl)cc1Cl | -0.236% | 
CC(=O)[O][Sn]([c]1ccccc1)([c]1ccccc1)[c]1ccccc1 |  | 19.3 µM (active)
C[C@]12C/C(=C/O)C(=O)C[C@@H]1CC[C@@H]1[C@@H]2CC[C@@]2(C)[C@H]1CC[C@]2(C)O |  | inactive
O=C(CCCCl)c1ccc(F)cc1 | -0.784% [at 42.5 µM] | 
Cc1c([N+](=O)[O-])c(C)c([N+](=O)[O-])c(C(C)(C)C)c1[N+](=O)[O-] | -2.7% | 
CCNS(=O)(=O)C(F)(F)C(F)(F)C(F)(F)C(F)(F)C(F)(F)C(F)(F)C(F)(F)C(F)(F)F | -0.055% | 
Cc1ccccc1OP(=O)(Oc1ccccc1C)Oc1ccccc1C | -5.99% | 
COP(=S)(OC)Oc1nc(Cl)c(Cl)cc1Cl | -0.715% | 
Oc1ccc(Cl)c(Cl)c1 | 2.5% | 
CC1=C2C[C@H]3[C@@H](CC=C4C[C@@H](O)CC[C@@]43C)[C@@H]2CC[C@]12O[C@@H]1C[C@H](C)CN[C@H]1[C@H]2C | -0.147% [at 42.5 µM] | 
CCOP(=O)(Sc1ccccc1)Sc1ccccc1 | 2.83% | 
CCCCC(CC)COC(=O)c1ccccc1C(=O)OCC(CC)CCCC (centres undefined) | 0.129% | 
CN1CCc2cc(Cl)c(O)cc2[C@H]2c3ccccc3CC[C@@H]21 | -7.86% [at 42.5 µM] | 
O=c1c2ccccc2c(=O)c2c1cc(Cl)c1[nH]c3c([nH]c12)c(Cl)cc1c(=O)c2ccccc2c(=O)c13 | -0.68% | 
CNC(C)(C)Cc1ccccc1 | 0.397% [at 42.5 µM] | 
CC#C[C@]1(O)CC[C@H]2[C@@H]3C[C@H](C)C4=CC(=O)CC[C@]4(C)[C@H]3CC[C@@]21C | -7.46% [at 42.5 µM] | 
CN=C=O | 0.475% | 
c1ccc2c(c1)cc1ccc3cccc4ccc2c1c34 | -0.729% | 
N#CCCl | 0.246% | 
N#Cc1c[nH]cc1-c1cccc2c1OC(F)(F)O2 | -3.72% | 
O=S1OCC2C(CO1)C1(Cl)C(Cl)=C(Cl)C2(Cl)C1(Cl)Cl (centres undefined) | 3.3% | 
ClC1(Cl)C2(Cl)C3(Cl)C4(Cl)C(Cl)(Cl)C5(Cl)C3(Cl)C1(Cl)C5(Cl)C24Cl (centres undefined) | -0.669% | 
c1ccc(N=NNc2ccccc2)cc1 |  | inactive
CSC(C)(C)/C=N/O | 1.13% | 

System: not listed separately
Experiment: qHTS assay to identify small molecule agonists of the estrogen receptor alpha (ER-alpha) signaling pathway in the presence of an antagonist - cell viability counter screen (AID 1259386; active means well fitted cell-killing curve with a large enough effect in the repeat runs;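 further: cells exposed to compounds for 22 h at 37 °C before the viability read; nearly all actives have a fitted effect of over 30% in size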; further: potency means the concentration at half of the fitted maximal effect)
Conditions: VM7Luc4E2 viability, CellTiter-Fluor fluorescence, 22 h; series mostly up to 92.4 µM; activity change, negative = cytotoxicity: at the top concentration
Outline: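 Using estrogen-depleted VM7Luc4E2 cells, the 15-concentration compound series was applied together with 10.0nM ICI-182,780 and incubated 22hr at 37C/5% CO2. Cell viability was then scored by CellTiter-Fluor.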

Structure (SMILES) | activity change, negative = cytotoxicity | Potency
CC1CCCC1 | 2.1% | 
BrCCCBr | -0.209% | 
CC[N+]1(CC)CCC(OC(=O)C(O)(c2ccccc2)c2ccccc2)C1 (centres undefined) | 5.06% [at 42.5 µM] | 
CCCCN(CCCC)C(=S)[S-].CCCCN(CCCC)C(=S)[S-].[Ni+2] | 1.27% [at 42.5 µM] | 
O=c1[nH]c(Cl)c(Cl)cc1Cl | 1.79% | 
N#Cc1sc2c(=O)c3ccccc3c(=O)c=2sc1C#N |  | 7.7 µM (active)
CC(=O)[O][Sn]([c]1ccccc1)([c]1ccccc1)[c]1ccccc1 |  | 8.63 µM (active)
C[C@]12C/C(=C/O)C(=O)C[C@@H]1CC[C@@H]1[C@@H]2CC[C@@]2(C)[C@H]1CC[C@]2(C)O |  | inactive
O=C(CCCCl)c1ccc(F)cc1 | 0.386% [at 42.5 µM] | 
Cc1c([N+](=O)[O-])c(C)c([N+](=O)[O-])c(C(C)(C)C)c1[N+](=O)[O-] | -8.12% | 
CC(C)NCC(O)c1ccccc1Cl (centres undefined) | -7.95% [at 42.5 µM] | 
CCNS(=O)(=O)C(F)(F)C(F)(F)C(F)(F)C(F)(F)C(F)(F)C(F)(F)C(F)(F)C(F)(F)F | -0.918% | 
COP(=S)(OC)Oc1nc(Cl)c(Cl)cc1Cl | -0.273% | 
Oc1ccc(Cl)c(Cl)c1 | -0.186% | 
CO/N=C(\C(=O)OC)c1ccccc1CO/N=C(\C)c1cccc(C(F)(F)F)c1 |  | 30.6 µM (active)
CCOP(=O)(Sc1ccccc1)Sc1ccccc1 | 0.409% | 
CCCCC(CC)COC(=O)c1ccccc1C(=O)OCC(CC)CCCC (centres undefined) | 1.6% | 
O=c1c2ccccc2c(=O)c2c1cc(Cl)c1[nH]c3c([nH]c12)c(Cl)cc1c(=O)c2ccccc2c(=O)c13 | -8.4% | 
O=C(O)[C@H](O)[C@@H](O)C(=O)O | 6.36% | 
[Cl-].[Cl-].[Cl-].[Yb+3] | 4.41% | 
CC#C[C@]1(O)CC[C@H]2[C@@H]3C[C@H](C)C4=CC(=O)CC[C@]4(C)[C@H]3CC[C@@]21C | -1.46% [at 42.5 µM] | 
CN=C=O | 0.21% | 
N#CCCl | -2.17% | 
COP(=O)(OC)O/C(=C\Cl)c1cc(Cl)c(Cl)cc1Cl | 0.566% | 
O=S1OCC2C(CO1)C1(Cl)C(Cl)=C(Cl)C2(Cl)C1(Cl)Cl (centres undefined) | -9.41% | 
ClC1(Cl)C2(Cl)C3(Cl)C4(Cl)C(Cl)(Cl)C5(Cl)C3(Cl)C1(Cl)C5(Cl)C24Cl (centres undefined) | 8.04% | 
CCO/N=C(\CC)C1=C(O)CC(c2c(C)cc(C)cc2C)CC1=O (centres undefined) | 2.63% | 
O=S1(=O)OCC2C(CO1)C1(Cl)C(Cl)=C(Cl)C2(Cl)C1(Cl)Cl (centres undefined) | 1.77% | 
c1ccc(N=NNc2ccccc2)cc1 |  | 28.3 µM (active) and 27.3 µM (active)
CSC(C)(C)/C=N/O | 6.36% | 
